Among the test systems are SR leukemia; RPMI-8226 leukemia; OVCAR-8 ovarian; OVCAR-4 ovarian; SK-OV-3 ovarian; OVCAR-3 ovarian; HS 578T breast; NCI/ADR-RES ovarian; IGROV1 ovarian.
Holding throughout (assay): NCI-60 one-dose screen, 48 h (100 = growth as untreated, 0 = no growth, -100 = all killed)
Holding throughout (conditions): 10 µM unless noted

The panel holds about 83,000 compounds, 20% with a hit somewhere; the sample as a whole holds those more often.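 Negative percent growth values reflect cell death: -40 means 40% of the cells present at the start died, and -100 means all died.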 Unmarked numbers belong to inactive results. The source made the active and inactive calls. How the source made its calls: active means growth percent below 10; inactive means the rest.

Consider `COc1ccc(-c2nnc(SCC(=O)Nc3ccc(/C(C)=N\O)cc3)n2-c2ccccc2)cc1OC`, for which the growth is 95.4% with SR leukemia; 91.6% in the assay on RPMI-8226 leukemia; 42.7% with OVCAR-8 ovarian; 103% in the assay with OVCAR-4 ovarian; 4.74% (active) in the assay on SK-OV-3 ovarian; 82% with OVCAR-3 ovarian. Besides, the growth was 42.8% in the assay on HS 578T breast and 90.6% with NCI/ADR-RES ovarian.

As for `O=C(CSc1nnc2sc(Nc3cccc(Cl)c3)nn12)c1ccc(F)cc1`, the growth is 90.9% in the assay on SR leukemia; 94.9% with RPMI-8226 leukemia; 102% in the assay with OVCAR-8 ovarian; 101% in the assay with OVCAR-4 ovarian; 82.1% in the assay with SK-OV-3 ovarian; 101% in the assay on IGROV1 ovarian. The values for the growth in the assay on OVCAR-3 ovarian, in the assay on HS 578T breast and in the assay with NCI/ADR-RES ovarian were 106%, 97.4% and 96.4%, respectively.

For `CC(=O)N(Cc1ccccc1)c1nc2ccc(O)c(CN(C)C)c2s1`, the growth in the assay with SR leukemia is 106%; in the assay with RPMI-8226 leukemia it was 95.2%; in the assay on OVCAR-8 ovarian it was 103%; with OVCAR-4 ovarian, 97.6%; in the assay with SK-OV-3 ovarian, 104%; in the assay with IGROV1 ovarian, 93.9%. The growth in the assay on OVCAR-3 ovarian is 105%; in the assay on HS 578T breast it was 92.6%; in the assay on NCI/ADR-RES ovarian, 93.5%.

`COc1ccc(-c2cc(C(=O)N3N=C(c4ccc(N)cc4)CC3c3ccccc3)c3ccccc3n2)cc1` (stereo not given): the growth is 22.6% with SR leukemia; 23.5% in the assay on RPMI-8226 leukemia; 47.5% in the assay on OVCAR-8 ovarian; 65% in the assay on OVCAR-4 ovarian; 34.9% with SK-OV-3 ovarian; 49.5% in the assay with IGROV1 ovarian. The growth in the assay on OVCAR-3 ovarian was 10.7%; with HS 578T breast it was 36.8%; in the assay with NCI/ADR-RES ovarian it was 34.4%.

Regarding `N#Cc1c(-c2ccccc2)nc2c(c(-c3ccccc3)nn2-c2ccccc2)c1-c1ccc(N2CCOCC2)cc1`, the growth was 24.5% in the assay on SR leukemia; 76% with RPMI-8226 leukemia; 99% in the assay on OVCAR-8 ovarian; 103% with OVCAR-4 ovarian; 108% in the assay with SK-OV-3 ovarian; 87.7% in the assay with IGROV1 ovarian. In addition, the growth in the assay on OVCAR-3 ovarian is 96%; in the assay with HS 578T breast it was 104%; with NCI/ADR-RES ovarian it was 94.6%.

Consider `N#C/C(=C\c1ccc(-c2ccc(Cl)cc2)o1)c1ccc(Cl)cc1`, for which the growth was 59.6% with SR leukemia; 44.8% with RPMI-8226 leukemia; 58.4% in the assay on OVCAR-8 ovarian; -14.1% (active) in the assay on OVCAR-4 ovarian; 75.5% in the assay with SK-OV-3 ovarian; 23.6% in the assay with IGROV1 ovarian. In addition, the growth was 56.4% in the assay with OVCAR-3 ovarian, 29.8% with HS 578T breast and 60% in the assay with NCI/ADR-RES ovarian.

For `COc1cc(/C=C\c2cc(/C=C\c3ccc(O)c(OC)c3)n(C(=O)CNc3ccc(Cl)cc3)n2)ccc1O`, the growth in the assay with SR leukemia is 3.39% (active); in the assay with RPMI-8226 leukemia, 17.4%; in the assay with OVCAR-8 ovarian, 28.2%; in the assay with OVCAR-4 ovarian it was 56.6%; in the assay on SK-OV-3 ovarian it was 21.1%; in the assay on IGROV1 ovarian, 36.7%. Besides, the growth was 22.9% with OVCAR-3 ovarian, 30% in the assay with HS 578T breast and 21% in the assay on NCI/ADR-RES ovarian.

`CCCCNC1=C(OCC)C(=O)c2ccccc2C1=O`: the growth is 112% in the assay with SR leukemia; 88.1% in the assay on RPMI-8226 leukemia; 101% in the assay on OVCAR-8 ovarian; 94.3% in the assay on OVCAR-4 ovarian; 119% in the assay with SK-OV-3 ovarian; 115% in the assay on IGROV1 ovarian. The growth with OVCAR-3 ovarian is 98.3%; with HS 578T breast it was 84.2%; with NCI/ADR-RES ovarian, 97.3%.

On to `CC(=O)c1c(Nc2ccc(F)c(F)c2F)[nH]c2c(F)cc(F)cc2c1=O`, for which the growth with SR leukemia was 8.21% (active); in the assay with RPMI-8226 leukemia it was -10.6% (active); in the assay on OVCAR-8 ovarian, 5.38% (active); in the assay with OVCAR-4 ovarian, 12.1%; in the assay with SK-OV-3 ovarian it was -4.26% (active); in the assay on OVCAR-3 ovarian, 7.99% (active). Besides, the growth in the assay with HS 578T breast is 4.13% (active).

Turning to `Cc1ccc(C)c2c1C(O)(C#Cc1ccccc1)c1ccccc1C2(O)C#Cc1ccccc1` (stereo not given), the growth was 123% with SR leukemia; 18.9% in the assay on RPMI-8226 leukemia; 59.3% with OVCAR-8 ovarian; 47.7% in the assay on OVCAR-4 ovarian; 75% with SK-OV-3 ovarian; -12.5% (active) with IGROV1 ovarian. For the same compound, the values for the growth in the assay with OVCAR-3 ovarian, with HS 578T breast and in the assay with NCI/ADR-RES ovarian were 63.3%, 72.5% and 71.1%, respectively.

Regarding `Nc1ncnc2c1c(-c1ccc(Oc3ccccc3)cc1)nn2CC1SSCC1O` (stereo not given), the growth in the assay on SR leukemia is -16.2% (active); in the assay on RPMI-8226 leukemia, 38%; in the assay on OVCAR-8 ovarian, 67.7%; in the assay on OVCAR-4 ovarian, 67.4%; with SK-OV-3 ovarian it was 44.3%; with IGROV1 ovarian it was 15.6%. Also, the growth in the assay with OVCAR-3 ovarian was 11.9%; in the assay on HS 578T breast it was 66.7%; with NCI/ADR-RES ovarian it was 77.5%.

Consider `CC(/C=C1\SC(=S)N(CC(=O)NC(Cc2c[nH]c3ccccc23)C(=O)O)C1=O)=C\c1ccccc1` (stereo not given), for which the growth with SR leukemia is 108%; in the assay on RPMI-8226 leukemia, 105%; in the assay on OVCAR-8 ovarian, 100%; with OVCAR-4 ovarian it was 101%; in the assay on SK-OV-3 ovarian, 105%; in the assay with IGROV1 ovarian, 101%. The growth with OVCAR-3 ovarian was 108%; in the assay on HS 578T breast it was 103%; in the assay with NCI/ADR-RES ovarian, 103%.

For `CS(=O)(=O)Cc1cnc(C2OCCO2)s1`, the growth was 123% in the assay with SR leukemia; 109% with RPMI-8226 leukemia; 104% with OVCAR-8 ovarian; 100% with OVCAR-4 ovarian; 139% with SK-OV-3 ovarian; 97.5% in the assay on IGROV1 ovarian. The values for the growth in the assay with OVCAR-3 ovarian and in the assay with HS 578T breast were 96.3% and 106%, respectively.

As for `O=C(Nc1ccccc1)c1sc(-c2ccccc2)cc1O`, the growth in the assay with SR leukemia is 70.4%; with RPMI-8226 leukemia, 74.4%; in the assay with OVCAR-8 ovarian, 119%; in the assay with OVCAR-4 ovarian it was 90.9%; with SK-OV-3 ovarian, 106%; with IGROV1 ovarian, 92.5%. Further, the values for the growth with OVCAR-3 ovarian, in the assay with HS 578T breast and in the assay on NCI/ADR-RES ovarian were 84.1%, 92% and 93.4%, respectively.

As for `N=C(N)c1ccc(-c2ccc(-c3ccc(Cl)cc3Cl)s2)cc1F`, the growth in the assay with SR leukemia was -6.47% (active); with RPMI-8226 leukemia, -36.4% (active); with OVCAR-8 ovarian it was -35.3% (active); in the assay with OVCAR-4 ovarian, -24.9% (active); in the assay on IGROV1 ovarian it was -88.4% (active); with OVCAR-3 ovarian it was -79.3% (active). Moreover, the growth is 9.71% (active) with HS 578T breast and 10.1% in the assay on NCI/ADR-RES ovarian.

As for `O=C(Cn1nnc2ccccc21)N/N=C/c1ccccc1F`, the growth was 96.8% with SR leukemia; 101% in the assay on RPMI-8226 leukemia; 95.2% with OVCAR-8 ovarian; 110% in the assay with OVCAR-4 ovarian; 98.2% in the assay on SK-OV-3 ovarian; 109% with IGROV1 ovarian. Further, the results for the growth in the assay on OVCAR-3 ovarian, with HS 578T breast and in the assay on NCI/ADR-RES ovarian were 108%, 81.2% and 109%, respectively.

Consider `O=C(O)C1CN(c2cccc(Cl)c2)N(c2cccc(Cl)c2)C1=O` (stereo not given), for which the growth in the assay on SR leukemia is 85%; with RPMI-8226 leukemia, 107%; in the assay on OVCAR-8 ovarian, 93.2%; in the assay with OVCAR-4 ovarian, 96%; in the assay on SK-OV-3 ovarian it was 88.9%; with IGROV1 ovarian, 89.8%. Moreover, the growth was 87.1% with OVCAR-3 ovarian, 91% with HS 578T breast and 93.9% in the assay with NCI/ADR-RES ovarian.

Consider `Cn1cc(-c2nonc2-c2c[nH]c3ccccc23)c2ccccc21`, for which the growth is 11.6% with SR leukemia; 8.96% (active) in the assay on RPMI-8226 leukemia; 16% with OVCAR-8 ovarian; 30.5% in the assay with OVCAR-4 ovarian; 24.4% with IGROV1 ovarian; -17.7% (active) in the assay with OVCAR-3 ovarian. The results for the growth in the assay on HS 578T breast and in the assay on NCI/ADR-RES ovarian were 6.76% (active) and 5.05% (active), respectively.

Turning to `CCN=C1C=CC(=C(c2ccc(N(C)C)cc2)c2ccc(N(C)C)cc2)c2ccccc21`, the growth was 3.56% (active) in the assay on SR leukemia; -22.9% (active) in the assay on RPMI-8226 leukemia; -8.37% (active) in the assay with OVCAR-8 ovarian; 16.3% with OVCAR-4 ovarian; -35.2% (active) in the assay on SK-OV-3 ovarian; -7.04% (active) in the assay with IGROV1 ovarian. Further, the growth in the assay with OVCAR-3 ovarian is -60.9% (active); with HS 578T breast it was -29.8% (active); in the assay on NCI/ADR-RES ovarian it was 12.3%.

For the origin of these results see PubChem BioAssay (NCI).
